# Several values for one entry are separate records, joined by “and”; a condition that tells them apart may be missing. Identical values can stand only once. Activity calls are given as the source filed them. Where a call stands in place of a potency, no number is given. Unless noted, calls come from the whole dose curve; as a rule, active = well fitted curve in the direction sought with a large enough effect; inconclusive = small, poorly fitted or top-dose-only effect, or another doubt; inactive = no such curve, though single readings can be large; an effect the other way counts as inactive or inconclusive.
# Legend:
# [1] = Nrf2 qHTS screen for inhibitors: Validation (AID 493153; active = well fitted inhibition curve with a large enough effect in the main read-out, with a control signal flat, not every such curve was filed as active; inconclusive = small, poorly fitted or top-dose-only effect, or effect the other way, or a change in a side signal; inactive = no such curve, though single readings can be large or run the other way); conditions: viability change: measured here: cytotoxicity max response
# Outline: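 A549 ARE_Fluc, 5% FBS OPTI-MEM; cpd titration, 18-24 h, 37°C/5% CO2. Read 1: CellTiter-Fluor (Ex 405/Em 525), cytotox. Read 2: luciferase lum, Nrf2 activity.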
# [2] = qHTS for Inhibitors of Cell Surface uPA Generation: Validation Assay (AID 493164);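 note: RAW 264.7 macrophage cells exposed to compound for 18 h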
# Outline: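 ATP-Lite luminescence read-out: ATP remains high when uPA activity-dependent LF translocation into the cytoplasm is blocked. RAW 264.7 cells, 18 h compound exposure at 37 C; 7-point titration, 2.45 nM to 38.3 uM final.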
# [3] = target: Peptidyl-prolyl cis-trans isomerase NIMA-interacting 1 (Homo sapiens) (UniProt Q13526); assay: qHTS Validation Assay to Find Inhibitors of Pin1 (AID 504536; active = well fitted inhibition curve with a large enough effect in the polarisation, with a control signal flat, not every such curve was filed as active; inconclusive = small, poorly fitted or top-dose-only effect, or effect the other way; the % refers to the polarisation)
# Peptidyl-prolyl cis-trans isomerase NIMA-interacting 1 (Homo sapiens), sequence (Q13526 whole entry, looked up): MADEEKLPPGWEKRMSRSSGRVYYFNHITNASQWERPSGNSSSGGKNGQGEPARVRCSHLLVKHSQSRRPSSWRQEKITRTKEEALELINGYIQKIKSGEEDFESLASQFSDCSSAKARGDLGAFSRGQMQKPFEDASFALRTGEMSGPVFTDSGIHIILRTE
# Outline: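 Fluorescence polarization competition: compounds (titration) displace HiFluor-488-labeled Pin1-1b peptide from Pin1 (0.3 uM final) in pH 7.5 HEPES buffer with DTT, 10 min at room temperature; %Activity normalized to no-enzyme wells, curves fitted.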
# [4] = target: Phosphoglycerate kinase, glycosomal (Trypanosoma brucei brucei) (UniProt P07378); assay: qHTS Validation Assay to Find Inhibitors of Phosphoglycerate Kinase (AID 504547)
# Phosphoglycerate kinase, glycosomal (Trypanosoma brucei brucei), sequence (P07378 whole entry, looked up): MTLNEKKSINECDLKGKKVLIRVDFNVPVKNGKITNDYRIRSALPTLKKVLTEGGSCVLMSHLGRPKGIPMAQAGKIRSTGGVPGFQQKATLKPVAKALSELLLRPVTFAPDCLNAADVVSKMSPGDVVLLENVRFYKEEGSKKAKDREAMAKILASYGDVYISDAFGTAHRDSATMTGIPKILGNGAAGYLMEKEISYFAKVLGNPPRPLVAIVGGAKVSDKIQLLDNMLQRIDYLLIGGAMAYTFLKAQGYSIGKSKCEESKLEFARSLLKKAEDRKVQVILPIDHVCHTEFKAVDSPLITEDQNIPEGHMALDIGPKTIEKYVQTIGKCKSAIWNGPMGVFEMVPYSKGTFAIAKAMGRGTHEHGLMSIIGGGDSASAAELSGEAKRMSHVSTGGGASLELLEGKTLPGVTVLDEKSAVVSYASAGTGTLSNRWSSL
# Outline: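 Compounds are pinned into the substrate/PGK mixture, and GAPDH (100nM final) is added to start the reaction by producing 1,3-BPG. After 60 minutes at room temperature, Kinase-Glo Plus is added and luminescence is measured 10 minutes later.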
# [5] = target: phosphoglycerate mutase (Leishmania major) (UniProt Q4Q090); assay: qHTS Validation Assay to Find Inhibitors of Phosphoglycerate Mutase (AID 504548); note: series mostly up to about 58 µM
# Outline: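 Lm PGAM at 1.25 nM final with substrate in 100 mM TEA pH 7.6, 5 mM MgCl2, 0.01% Tween-20; 45 min at room temperature. Kinase-GloPlus added, 10 min, end-point luminescence read.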
# [6] = Inducers of the Endoplasmic Reticulum Stress Response (ERSR) in human glioma: Validation (AID 504836)
# Outline: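 Stably transfected U87-MG glioma cells carrying a GRP78-based luciferase sensor; 16 h compound incubation. Luminescence end-point read 10 min after Bright-Glo addition at room temperature.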
# [7] = target: Ubiquitin carboxyl-terminal hydrolase 1 (Homo sapiens) (UniProt O94782); assay: Inhibitors of USP1/UAF1: Pilot qHTS (AID 504865); note: nearly all actives have a fitted effect of over 35% in size; note: potency is the fitted concentration of half-maximal effect
# Ubiquitin carboxyl-terminal hydrolase 1 (Homo sapiens), sequence (O94782 whole entry, looked up): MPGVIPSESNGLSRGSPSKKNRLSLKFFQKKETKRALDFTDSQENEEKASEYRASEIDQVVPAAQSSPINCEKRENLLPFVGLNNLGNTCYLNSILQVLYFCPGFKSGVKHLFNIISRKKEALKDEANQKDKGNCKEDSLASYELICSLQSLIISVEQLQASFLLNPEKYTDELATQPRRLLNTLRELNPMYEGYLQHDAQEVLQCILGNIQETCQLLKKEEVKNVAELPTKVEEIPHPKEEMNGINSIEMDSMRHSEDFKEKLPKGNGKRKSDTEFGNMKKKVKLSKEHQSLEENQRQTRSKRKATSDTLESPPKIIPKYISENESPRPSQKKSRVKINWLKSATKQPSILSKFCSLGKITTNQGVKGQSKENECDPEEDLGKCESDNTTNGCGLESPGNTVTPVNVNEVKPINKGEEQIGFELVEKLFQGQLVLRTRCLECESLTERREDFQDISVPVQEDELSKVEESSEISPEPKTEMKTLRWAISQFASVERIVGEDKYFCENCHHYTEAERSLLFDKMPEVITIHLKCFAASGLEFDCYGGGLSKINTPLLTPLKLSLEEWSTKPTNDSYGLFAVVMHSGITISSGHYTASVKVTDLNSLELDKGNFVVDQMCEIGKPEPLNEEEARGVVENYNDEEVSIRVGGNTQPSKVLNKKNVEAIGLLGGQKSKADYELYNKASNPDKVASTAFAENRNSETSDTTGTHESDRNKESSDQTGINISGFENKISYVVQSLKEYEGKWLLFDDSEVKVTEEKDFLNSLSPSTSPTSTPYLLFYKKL
# Outline: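 USP1/UAF1 complex (1nM) preincubated with compound 15 min at room temperature, then Ub-Rho substrate (150nM final) added. Fluorescence read kinetically at 480/540 nm, 6 reads every 60 seconds. Buffer: 50mM HEPES pH 7.8, 0.5mM EDTA, 0.1 mg/ml BSA, 1mM TCEP, 0.01% Tween-20.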
# [8] = qHTS for Inhibitors of ATXN expression: Validation of Cytotoxic Assay (AID 588349)
# Outline: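 Titrated compounds are added to cultured HEK293 cells, which are then held at 37 degrees C for 72 hr; loss of intracellular ATP, measured with CellTiter Glo, indicates toxicity.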
# [9] = qHTS for Inhibitors of ATXN expression: Validation (AID 588378); note: series mostly up to about 57 µM; nearly all actives have a fitted effect of over 75% in size
# Outline: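 Luminescence from an ATXN2-FFLuc reporter in HEK293 cells served as read-out after 24 h compound treatment at 37 degrees C; CellTiter-Fluor fluorescence was recorded first to assess viability.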
# [10] = target: DNA dC->dU-editing enzyme APOBEC-3G (Homo sapiens) (UniProt Q9HC16); assay: qHTS for inhibitors of Vif-A3G interactions: Validation (AID 588379)
# DNA dC->dU-editing enzyme APOBEC-3G (Homo sapiens), sequence (Q9HC16 whole entry, looked up): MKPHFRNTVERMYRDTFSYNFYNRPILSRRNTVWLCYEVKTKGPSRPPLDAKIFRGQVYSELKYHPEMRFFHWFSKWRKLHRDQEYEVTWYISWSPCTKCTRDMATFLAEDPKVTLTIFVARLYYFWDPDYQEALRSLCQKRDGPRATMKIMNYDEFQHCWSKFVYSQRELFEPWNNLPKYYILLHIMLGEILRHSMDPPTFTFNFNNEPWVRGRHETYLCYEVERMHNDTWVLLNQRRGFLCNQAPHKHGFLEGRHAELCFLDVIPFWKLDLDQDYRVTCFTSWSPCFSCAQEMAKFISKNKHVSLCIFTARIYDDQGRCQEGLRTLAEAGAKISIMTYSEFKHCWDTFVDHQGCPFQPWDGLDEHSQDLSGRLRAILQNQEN
# Outline: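 Yellow fluorescence (Ex 488, Em 500-530) of Vif-coexpressing HeLa A3G-eYFP cells, scanned by Acumen cytometer, reports blocked A3G degradation. Cells plated at 700/well overnight at 37 deg C before compound addition, then a further overnight compound incubation at 37 deg C.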
# [11] = target: Thyrotropin-releasing hormone receptor (Homo sapiens) (UniProt P34981); assay: qHTS for Small Molecule Agonists and Allosteric Enhancers of Human TRH Receptor: Validation Screen for Agonists (AID 493127;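 active = calcium activation more than 3 SD above the typical response in the agonist read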;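 note: intracellular calcium rise by fluo-8 fluorescence before TRH EC20 addition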); conditions: TRH receptor agonist cell assay; at 2 µM; stronger effect = higher value
# Outline: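 Compounds are added by online pintool to dye-loaded TRHR cells while fluorescence is recorded every second. A rise in calcium signal during the agonist read marks activation; a later 10 nM TRH addition (EC20) serves the separate enhancer mode.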
# [12] = target: Galactokinase (Homo sapiens) (UniProt P51570); assay: qHTS Validation Assay for Inhibitors of Human Galactokinase (GALK) (AID 493189)
# Galactokinase (Homo sapiens), sequence (P51570 whole entry, looked up): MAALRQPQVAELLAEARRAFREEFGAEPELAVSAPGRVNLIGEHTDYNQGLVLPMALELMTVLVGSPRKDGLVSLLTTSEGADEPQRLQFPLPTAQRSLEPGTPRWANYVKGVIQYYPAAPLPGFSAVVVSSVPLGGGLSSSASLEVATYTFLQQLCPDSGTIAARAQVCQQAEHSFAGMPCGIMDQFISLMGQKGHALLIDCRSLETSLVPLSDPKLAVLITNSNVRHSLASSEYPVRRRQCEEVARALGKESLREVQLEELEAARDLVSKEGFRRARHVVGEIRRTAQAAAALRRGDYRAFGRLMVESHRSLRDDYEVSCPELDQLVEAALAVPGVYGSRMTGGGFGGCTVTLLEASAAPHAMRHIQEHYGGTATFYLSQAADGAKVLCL
# Outline: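 GALK (5 nM) with 35 uM ATP and 100 uM galactose in HEPES pH8.0, MgCl2, NaCl, DTT, BSA; 1 h at room temperature. Residual ATP read by Kinase-Glo Plus luminescence after 10 min.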
# [13] = target: Estrogen receptor (Homo sapiens) (UniProt P03372); assay: qHTS assay for small molecule antagonists of estrogen receptor alpha signaling (AID 588513; active = well fitted curve in the direction sought with a large enough effect in the signal ratio, with a control signal flat, not every such curve was filed as active; inconclusive = small, poorly fitted or top-dose-only effect, or effect the other way, or a change in a side signal; inactive = no such curve, though single readings can be large or run the other way; the % refers to the signal ratio; note: potency is the fitted concentration of half-maximal effect)
# Estrogen receptor (Homo sapiens), sequence (P03372 whole entry, looked up): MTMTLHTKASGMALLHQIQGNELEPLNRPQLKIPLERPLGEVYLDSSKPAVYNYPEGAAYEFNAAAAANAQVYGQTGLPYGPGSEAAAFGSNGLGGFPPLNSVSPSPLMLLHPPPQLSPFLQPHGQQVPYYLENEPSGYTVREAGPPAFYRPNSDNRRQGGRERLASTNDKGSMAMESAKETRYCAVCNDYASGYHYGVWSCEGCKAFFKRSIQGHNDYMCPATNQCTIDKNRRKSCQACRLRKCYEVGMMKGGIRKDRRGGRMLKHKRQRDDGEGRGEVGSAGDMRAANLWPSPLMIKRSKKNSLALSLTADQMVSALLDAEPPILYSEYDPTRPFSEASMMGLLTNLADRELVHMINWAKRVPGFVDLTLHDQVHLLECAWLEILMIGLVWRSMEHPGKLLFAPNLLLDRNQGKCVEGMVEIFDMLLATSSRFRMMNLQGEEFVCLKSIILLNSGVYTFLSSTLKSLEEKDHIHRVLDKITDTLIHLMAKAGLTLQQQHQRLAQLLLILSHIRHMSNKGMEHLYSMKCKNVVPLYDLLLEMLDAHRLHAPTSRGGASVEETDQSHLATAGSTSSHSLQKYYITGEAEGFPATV
# Outline: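 ER-alpha-UAS-bla GripTite HEK 293 cells in medium with 2% charcoal/dextran-treated FBS were preincubated 4 h at 37 C, dosed with compound (1:2 titration), stimulated with 0.5nM 17-beta-estradiol for 18 h, then read by CCF4 beta-lactamase fluorescence.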
# [14] = target: Estrogen receptor (Homo sapiens) (UniProt P03372); assay: qHTS assay for small molecule agonists of estrogen receptor alpha signaling (AID 588514; calls by dose curve; note: nearly all actives have a fitted effect of over 70% in size)
# Outline: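 Efficacy is expressed against 20 nM 17-beta-estradiol (100%) and DMSO basal (0%); EC50 from Hill equation. Assay: beta-lactamase reporter in ER-alpha-UAS-bla HEK 293 cells, 18 h compound incubation, CCF4 detection.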
# [15] = target: Glucocorticoid receptor (Homo sapiens) (UniProt P04150); assay: qHTS assay for small molecule agonists of glucocorticoid receptor signaling (AID 588532; active = well fitted curve in the direction sought with a large enough effect in the signal ratio, with a control signal flat; inconclusive = small, poorly fitted or top-dose-only effect, or a change in a side signal; inactive = no such curve, though single readings can be large or run the other way; the % refers to the signal ratio); conditions: HeLa MMTV-bla, beta-lactamase ratio, agonist, 18 h; stronger effect = higher value; percent of dexamethasone control, DMSO zero
# Glucocorticoid receptor (Homo sapiens), sequence (P04150 whole entry, looked up): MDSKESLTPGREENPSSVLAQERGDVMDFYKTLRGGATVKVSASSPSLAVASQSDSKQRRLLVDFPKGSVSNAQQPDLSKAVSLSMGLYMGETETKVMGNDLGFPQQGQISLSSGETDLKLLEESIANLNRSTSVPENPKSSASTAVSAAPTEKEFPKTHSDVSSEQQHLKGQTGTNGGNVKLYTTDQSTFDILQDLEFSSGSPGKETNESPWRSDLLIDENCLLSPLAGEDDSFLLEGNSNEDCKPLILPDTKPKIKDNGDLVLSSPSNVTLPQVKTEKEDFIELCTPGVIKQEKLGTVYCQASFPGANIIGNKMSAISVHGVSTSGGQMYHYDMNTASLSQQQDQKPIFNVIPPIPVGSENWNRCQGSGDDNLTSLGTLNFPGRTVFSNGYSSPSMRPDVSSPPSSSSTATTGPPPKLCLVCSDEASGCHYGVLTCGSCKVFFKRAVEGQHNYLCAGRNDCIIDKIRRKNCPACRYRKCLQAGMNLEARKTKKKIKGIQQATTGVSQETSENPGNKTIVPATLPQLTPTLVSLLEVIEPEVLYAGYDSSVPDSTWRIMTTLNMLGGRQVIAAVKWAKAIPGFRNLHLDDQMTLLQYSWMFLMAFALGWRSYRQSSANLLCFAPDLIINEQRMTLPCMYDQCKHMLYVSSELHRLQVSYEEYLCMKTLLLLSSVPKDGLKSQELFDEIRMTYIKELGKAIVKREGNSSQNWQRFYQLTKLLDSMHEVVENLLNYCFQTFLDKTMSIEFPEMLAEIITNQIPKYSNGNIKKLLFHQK
# Outline: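 Cells were plated and rested 3-5 h at 37 C, compounds were added in titration and incubated 18 h, then CCF4 substrate was loaded for 2 h at RT before reading blue/green fluorescence. EC50 came from Hill-equation fitting.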
# [16] = target: Glucocorticoid receptor (Homo sapiens) (UniProt P04150); assay: qHTS assay for small molecule antagonists of glucocorticoid receptor signaling (AID 588533; active = well fitted inhibition curve with a large enough effect in the signal ratio, with a control signal flat, not every such curve was filed as active; inconclusive = small, poorly fitted or top-dose-only effect, or effect the other way, or a change in a side signal; the % refers to the signal ratio;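 note: cells stimulated with 2 nM dexamethasone as agonist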; note: potency is the fitted concentration of half-maximal effect)
# Outline: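 Antagonist-mode qHTS: compound titrations added to GRE-bla HeLa cells, then dexamethasone 2 nM final; 18 h, 37 C. CCF4 FRET fluorescence normalized to dexamethasone and DMSO; IC50 from Hill fit.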
# [17] = target: Bile acid receptor (Homo sapiens) (UniProt Q96RI1); assay: qHTS assay for small molecule antagonists of farnesoid X receptor signaling (AID 588526; calls by dose curve)
# Bile acid receptor (Homo sapiens), sequence (Q96RI1 whole entry, looked up): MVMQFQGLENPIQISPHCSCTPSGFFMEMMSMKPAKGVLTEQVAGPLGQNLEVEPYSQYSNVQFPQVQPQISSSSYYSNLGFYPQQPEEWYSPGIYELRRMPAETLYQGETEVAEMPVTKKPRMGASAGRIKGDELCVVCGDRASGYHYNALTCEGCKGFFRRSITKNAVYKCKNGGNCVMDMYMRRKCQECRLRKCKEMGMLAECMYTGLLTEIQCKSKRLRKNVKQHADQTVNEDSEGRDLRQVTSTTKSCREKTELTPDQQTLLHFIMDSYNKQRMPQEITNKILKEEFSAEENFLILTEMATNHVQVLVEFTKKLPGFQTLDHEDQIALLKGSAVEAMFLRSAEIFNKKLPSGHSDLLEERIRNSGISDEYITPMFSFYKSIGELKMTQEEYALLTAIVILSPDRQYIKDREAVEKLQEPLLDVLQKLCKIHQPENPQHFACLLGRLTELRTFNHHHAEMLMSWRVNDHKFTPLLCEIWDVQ
# Outline: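 Antagonist mode: titrated compounds tested against chenodeoxycholic acid stimulation (normalized to 50 uM CDCA and DMSO) in GeneBLAzer HEK293T cells for 16 h. Beta-lactamase read by CCF4 fluorescence; IC50 from Hill fits.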
# [18] = target: Androgen receptor (Homo sapiens) (UniProt P10275); assay: qHTS assay for small molecule antagonists of androgen receptor signaling (AID 588516; active = well fitted curve in the direction sought with a large enough effect in the signal ratio, with a control signal flat, not every such curve was filed as active; inconclusive = small, poorly fitted or top-dose-only effect, or effect the other way, or a change in a side signal; inactive = no such curve, though single readings can be large or run the other way; the % refers to the signal ratio; note: potency is the fitted concentration of half-maximal effect)
# Androgen receptor (Homo sapiens), sequence (P10275 whole entry, looked up): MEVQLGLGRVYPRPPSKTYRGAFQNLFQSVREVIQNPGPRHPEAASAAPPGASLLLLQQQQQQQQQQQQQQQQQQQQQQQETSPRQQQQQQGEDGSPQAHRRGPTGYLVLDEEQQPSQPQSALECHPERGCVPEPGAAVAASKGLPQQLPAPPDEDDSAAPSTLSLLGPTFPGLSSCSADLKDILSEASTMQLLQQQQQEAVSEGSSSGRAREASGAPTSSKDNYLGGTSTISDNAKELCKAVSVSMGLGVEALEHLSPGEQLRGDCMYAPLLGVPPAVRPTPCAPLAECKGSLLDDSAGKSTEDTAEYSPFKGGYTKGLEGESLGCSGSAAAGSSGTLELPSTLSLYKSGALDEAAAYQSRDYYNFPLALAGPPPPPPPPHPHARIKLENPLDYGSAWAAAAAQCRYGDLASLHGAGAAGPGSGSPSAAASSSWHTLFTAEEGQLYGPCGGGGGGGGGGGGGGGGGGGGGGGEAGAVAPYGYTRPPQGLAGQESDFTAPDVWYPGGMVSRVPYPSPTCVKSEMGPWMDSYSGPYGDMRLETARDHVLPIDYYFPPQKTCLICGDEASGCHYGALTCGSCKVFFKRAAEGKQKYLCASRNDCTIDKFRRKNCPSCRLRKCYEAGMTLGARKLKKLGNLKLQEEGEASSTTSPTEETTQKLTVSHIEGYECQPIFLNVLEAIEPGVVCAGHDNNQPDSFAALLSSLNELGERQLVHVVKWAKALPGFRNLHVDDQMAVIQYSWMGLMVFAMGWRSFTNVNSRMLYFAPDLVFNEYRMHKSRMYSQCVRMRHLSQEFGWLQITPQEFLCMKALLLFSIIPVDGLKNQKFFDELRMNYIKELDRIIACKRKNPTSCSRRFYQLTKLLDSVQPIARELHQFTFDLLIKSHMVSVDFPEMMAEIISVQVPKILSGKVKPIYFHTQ
# Outline: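 AR-UAS-bla-GripTite HEK 293 cells (2000/well, 5 h at 37 C) received compound titrations, then R1881 at 10 nM final; after 16 h at 37 C, CCF4 dye 2 h RT, beta-lactamase fluorescence read; IC50 from Hill fits.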
# [19] = target: Androgen receptor (Homo sapiens) (UniProt P10275); assay: qHTS assay for small molecule agonists of androgen receptor signaling (AID 588515; active = well fitted curve in the direction sought with a large enough effect in the signal ratio, with a control signal flat; inconclusive = small, poorly fitted or top-dose-only effect, or effect the other way, or a change in a side signal; inactive = no such curve, though single readings can be large or run the other way; the % refers to the signal ratio); conditions: AR-UAS-bla HEK293, beta-lactamase ratio, agonist 16 h; stronger effect = higher value
# Outline: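 Stimulation of an AR-responsive β-lactamase reporter in GripTite HEK293 cells was measured after 16 h compound exposure at 37 °C, via CCF4 fluorescence after 2 h RT. EC50 from Hill fits, normalized to R1881 at 30 nM.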
structure (smiles),measurement,setting,value
COC(=O)[C@@H](N)CCCN=C(N)N[N+](=O)[O-],outcome,[1],inactive
same,viability change,[1],-8.47%
same,outcome,[2],inactive
same,outcome,[3],inactive
same,outcome,[4],inactive
same,outcome,[5],inactive
same,Potency,[6],inactive
same,Potency,[7],inactive
same,outcome,[8],inactive
same,Potency,[9],inactive
same,outcome,[10],inactive
Clc1ccc(C(c2ccc(Cl)cc2)n2cc[n+](CC(OCc3ccc(Cl)cc3Cl)c3ccc(Cl)cc3Cl)c2)cc1 (stereo not given),activation,[11],-4.62% (inactive)
same,outcome,[12],inactive
same,Potency,[6],inactive
COCCOCCO,Potency,[13],inactive
same,outcome,[14],inactive
CCCN1CCO[C@@H]2c3cc(O)ccc3OC[C@@H]21,Potency,[7],inactive
same,outcome,[10],inactive
CCc1c(C)[nH]c2c1C(=O)C(CN1CCOCC1)CC2 (stereo not given),Potency,[6],inactive
COC(=O)c1cncn1C(C)c1ccccc1 (stereo not given),Potency,[7],inactive
CC(=O)Oc1ccccc1C(=O)O,Potency,[6],inactive
O=[N+]([O-])c1ccc([As](=O)(O)O)cc1,Potency,[7],inactive
C[C@]12CCC(=O)C(O)=C1CC[C@@H]1[C@H]3CCC(=O)[C@@]3(C)CC[C@@H]12,Potency,[7],inactive
CC(=O)OCC1=C(C(=O)O)N2C(=O)[C@@H](N)[C@@H]2SC1,Potency,[7],inactive
C[C@H]1CCCC=CC2C[C@H](O)C[C@@H]2[C@H](O)C=CC(=O)O1 (stereo not given in full),outcome,[10],inactive
CC(C)C[C@H](NC(=O)[C@@H](O)[C@H](N)Cc1ccccc1)C(=O)O,Potency,[6],inactive
CCC(=O)OC1CCC2C3CCC4=CC(=O)CC[C@@]4(C)C3CC[C@]12C (stereo not given in full),Potency,[7],inactive
C1CCC(NC2CCCCC2)CC1,Potency,[7],inactive
same,Potency,[13],inactive
same,outcome,[14],inactive
same,activation,[15],3.43% (inactive) and -1% (inactive) and -4.74% (inactive)
same,Potency,[16],inactive
O=c1cccc2n1CC1CNC[C@H]2C1,outcome,[10],inactive
CCOC(=O)c1cncn1[C@H](C)c1ccccc1,Potency,[7],inactive
same,outcome,[10],inactive
NCCS,Potency,[6],inactive
C[C@@H](N)C1CCC(C(=O)Nc2ccncc2)CC1 (stereo not given in full),Potency,[6],inactive
Cc1cc(O)ccc1Cl,Potency,[7],inactive
same,Potency,[13],inactive
same,outcome,[14],inactive
same,outcome,[17],inactive
same,Potency,[16],inactive
C[C@]12C[C@H](O)[C@H]3[C@@H](CCC4=CC(=O)CC[C@@]43C)[C@@H]1CC[C@@H]2C(=O)CO,Potency,[6],inactive
O=C(O)C(Cl)Cl,Potency,[7],inactive
same,Potency,[13],inactive
same,outcome,[14],inactive
same,activation,[15],-0.327% (inactive)
same,Potency,[16],inactive
CC(=O)[O][Hg][c]1ccccc1,Potency,[7],50.1 µM (active)
same,Potency,[13],2.24 µM [inconclusive] (active)
same,Potency,[18],2.24 µM (active)
same,activation,[15],23.7% (inactive)
same,Potency,[16],0.141 µM (active)
CCCCCC[C@H]1C(=O)O[C@H](C)[C@H](NC(=O)c2cccc(NC=O)c2O)C(=O)O[C@@H](C)[C@@H]1OC(=O)CC(C)C,outcome,[10],inactive
same,outcome,[14],inactive
same,activation,[15],-11.1% (inactive)
O=C(O)COc1ccccc1,Potency,[7],inactive
same,Potency,[13],inactive
same,outcome,[14],inactive
same,activation,[15],-4.12% (inactive)
same,Potency,[16],inactive
CN1C(=O)CC[C@H]1c1cccnc1,Potency,[6],inactive
NC(CO)C(=O)NNCc1ccc(O)c(O)c1O (stereo not given),Potency,[6],inactive
CN(C)[C@@H]1C(=O)C(C(N)=O)=C(O)[C@@]2(O)C(=O)C3=C(O)c4c(O)cccc4[C@@](C)(O)[C@H]3[C@H](O)[C@@H]12,Potency,[7],inactive
CCCCCCCCCCCCCCCC[N+](C)(C)C,Potency,[7],22.4 µM (active) and 31.6 µM (active)
same,activation,[15],4.02% (inactive)
same,Potency,[16],inactive
Cc1cccc(C#Cc2ccccc2)n1,Potency,[6],inactive
Cc1ccc(Cl)c(O)c1,Potency,[7],inactive
O=C1C(I)=CC(=C(c2cc(I)c(O)c(I)c2)c2ccccc2C(=O)O)C=C1I,Potency,[7],25.1 µM (active)
CCCCCCCCCC(CC)c1ccc(S(=O)(=O)O)cc1 (stereo not given),Potency,[7],79.4 µM (active)
same,activation,[15],8.71% (inactive) and 0.614% (inactive)
same,Potency,[16],inactive
O=C(O)CCCOc1ccc(Cl)cc1Cl,Potency,[7],inactive
same,activation,[19],-19.7% (inactive)
same,Potency,[18],inactive
NC1=NC(=O)N2CC12 (stereo not given),Potency,[7],inactive
COc1ccc(C(=O)c2c(C)n(CCN3CCOCC3)c3cc(I)ccc23)cc1,outcome,[10],inactive
C#CC1(O)CCC2C3CCC4=CC(=O)CCC4(C)C3CCC21C (stereo not given),Potency,[7],50.1 µM (active)
O=[N+]([O-])c1c2ccccc2cc2ccccc12,Potency,[13],inactive
C[N+]1(C)C2CC(OC(=O)[C@H](CO)c3ccccc3)CC1C1OC12 (stereo not given in full),Potency,[6],inactive
same,Potency,[9],inactive
CS(=O)(=O)Nc1ccc([N+](=O)[O-])cc1Oc1ccccc1,Potency,[6],inactive
Nc1c(Cl)c(Cl)c(Cl)c(Cl)c1Cl,activation,[19],1.01% (inactive)
same,Potency,[18],inactive
O=S(=O)(O)C(F)(F)C(F)(F)C(F)(F)C(F)(F)F,Potency,[13],inactive
same,activation,[15],0.888% (inactive)
same,Potency,[16],inactive
Nc1cccc2c(N)cccc12,Potency,[18],inactive
same,activation,[15],-1.46% (inactive)
COc1ccc(C(c2ccc(OC)cc2)C(Cl)(Cl)Cl)cc1,activation,[15],4.73% (inactive) and 3.18% (inactive) and 4.31% (inactive)
O=C(Nc1ccccc1-c1ccc(Cl)cc1)c1cccnc1Cl,Potency,[13],inactive
same,outcome,[14],inactive
same,activation,[15],-16.1% (inactive)
same,Potency,[16],inactive
Nc1ccc(Cl)cc1N,activation,[19],-2.06% (inactive)
same,Potency,[18],inactive
same,outcome,[17],inactive
same,activation,[15],0.0302% (inactive) and -3.42% (inactive)
same,Potency,[16],inactive

# — PubChem BioAssay (NCATS)
